# Measured values from PubChem BioAssay AID1159580 (chemical genetic matrix, 2015).
# Out of some 5,500 compounds screened, about 2,000 (36%) were called active. Another 18% or so got no clear call; they are omitted. This is one part of the list. Unmarked numbers belong to inactive results. Cut-off read from the data, not from the text of the source: active = normalized growth mostly below about 0.91 (no sharp cut-off); inconclusive = no clear call, values can overlap the other calls; inactive = mostly above about 0.92.
# Experiment: chemical genetic growth profiling, strain panel (AID 1159580);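 note: tested at 20 µM; growth read once vehicle control cultures reached saturation at 30 °C; 1 = growth at the plate median or of vehicle wells; lower values mean less growth of the strain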
# Settings: S. cerevisiae deletion strains, growth OD
# [1] = locus YAR019C, strain CDC15, stronger effect = lower value
# [2] = locus YBL105C, strain PKC1, stronger effect = lower value
# [3] = locus YBR135W, strain CKS1, stronger effect = lower value
# [4] = locus YBR136W, strain MEC1, stronger effect = lower value
# [5] = locus YBR160W, strain CDC28, stronger effect = lower value
# [6] = locus YDL017W, strain CDC7, stronger effect = lower value
# [7] = locus YDL028C, strain MPS1, stronger effect = lower value
# [8] = locus YDL101C, strain DUN1, stronger effect = lower value
# [9] = locus YDL108W, strain KIN28, stronger effect = lower value
# [10] = locus YDL132W, strain cdc53, stronger effect = lower value
# [11] = locus YDL214C, strain PRR2, stronger effect = lower value
# [12] = locus YDR052C, strain DBF4, stronger effect = lower value
# [13] = locus YDR054C, strain cdc34, stronger effect = lower value
# [14] = locus YDR226W, strain ADK1, stronger effect = lower value
# [15] = locus YDR477W, strain SNF1, stronger effect = lower value
# [16] = locus YER123W, strain YCK3, stronger effect = lower value
# [17] = locus YER133W, strain GLC7, stronger effect = lower value
# [18] = locus YFL009W, strain cdc4, stronger effect = lower value
# [19] = locus YFL029C, strain CAK1, stronger effect = lower value
# [20] = locus YFR003C, strain YPI1, stronger effect = lower value
# [21] = locus YFR019W, strain FAB1, stronger effect = lower value
# [22] = locus YFR028C, strain CDC14, stronger effect = lower value
# [23] = locus YGR040W, strain KSS1, stronger effect = lower value
# [24] = locus YGR052W, strain FMP48, stronger effect = lower value
# [25] = locus YGR092W, strain DBF2, stronger effect = lower value
# [26] = locus YHR030C, strain SLT2, stronger effect = lower value
# [27] = locus YHR079C, strain IRE1, stronger effect = lower value
# [28] = locus YHR082C, strain KSP1, stronger effect = lower value
# [29] = locus YHR205W, strain SCH9, stronger effect = lower value
# [30] = locus YIL147C, strain SLN1, stronger effect = lower value
# [31] = locus YJL095W, strain BCK1, stronger effect = lower value
# [32] = locus YJL128C, strain PBS2, stronger effect = lower value
# [33] = locus YJL157C, strain FAR1, stronger effect = lower value
# [34] = locus YJR016C, strain ILV3, stronger effect = lower value
# [35] = locus YJR066W, strain TOR1 (second series), stronger effect = lower value
# [36] = locus YJR066W, strain TOR1, stronger effect = lower value
# [37] = locus YKL048C, strain ELM1, stronger effect = lower value
# [38] = locus YKL067W, strain YNK1, stronger effect = lower value
# [39] = locus YKL101W, strain HSL1, stronger effect = lower value
# [40] = locus YKL193C, strain SDS22, stronger effect = lower value
# [41] = locus YKL203C, strain TOR2, stronger effect = lower value
# [42] = locus YLR113W, strain HOG1, stronger effect = lower value
# [43] = locus YLR133W, strain CKI1, stronger effect = lower value
# [44] = locus YLR403W, strain SFP1, stronger effect = lower value
# [45] = locus YML070W, strain DAK1, stronger effect = lower value
# [46] = locus YMR001C, strain CDC5, stronger effect = lower value
# [47] = locus YMR205C, strain PFK2 (second series), stronger effect = lower value
# [48] = locus YMR277W, strain FCP1, stronger effect = lower value
# [49] = locus YNL006W, strain LST8, stronger effect = lower value
# [50] = locus YNL020C, strain ARK1, stronger effect = lower value
# [51] = locus YNL161W, strain CBK1, stronger effect = lower value
# [52] = locus YNL183C, strain NPR1, stronger effect = lower value
# [53] = locus YNL207W, strain RIO2, stronger effect = lower value
# [54] = locus YNL222W, strain SSU72, stronger effect = lower value
# [55] = locus YNL307C, strain MCK1 (second series), stronger effect = lower value
# [56] = locus YOL078W, strain AVO1, stronger effect = lower value
# [57] = locus YOL136C, strain PFK27, stronger effect = lower value
# [58] = locus YOR061W, strain CKA2, stronger effect = lower value
# [59] = locus YOR119C, strain RIO1, stronger effect = lower value
# [60] = locus YOR231W, strain MKK1, stronger effect = lower value
# [61] = locus YOR329C, strain SCD5, stronger effect = lower value
# [62] = locus YPL031C, strain PHO85, stronger effect = lower value
# [63] = locus YPL153C, strain RAD53, stronger effect = lower value
# [64] = locus YPL204W, strain HRR25, stronger effect = lower value
# [65] = locus YPL209C, strain IPL1, stronger effect = lower value
# [66] = locus YPL256C, strain CLN2, stronger effect = lower value
# [67] = locus YPR025C, strain CCL1, stronger effect = lower value
# [68] = locus YPR106W, strain ISR1, stronger effect = lower value
# [69] = locus YPR111W, strain DBF20, stronger effect = lower value
# [70] = strain NNK1, stronger effect = lower value
# [71] = strain TSCII, stronger effect = lower value
smiles,measurement,setting,value
N/C(=N/OC(=O)c1ccccc1Cl)c1cccc(CS(=O)(=O)c2ccc(Cl)cc2)c1,normalized growth,[1],0.993
same,normalized growth,[2],0.975
same,normalized growth,[3],0.981
same,normalized growth,[4],0.986
same,normalized growth,[5],0.981
same,normalized growth,[6],0.984
same,normalized growth,[7],0.991
same,normalized growth,[8],0.982
same,normalized growth,[9],0.986
same,normalized growth,[10],0.984
same,normalized growth,[11],1.04
same,normalized growth,[12],0.981
same,normalized growth,[13],0.984
same,normalized growth,[14],0.981
same,normalized growth,[15],0.997
same,normalized growth,[16],0.995
same,normalized growth,[17],1
same,normalized growth,[18],0.98
same,normalized growth,[19],0.985
same,normalized growth,[20],0.977
same,normalized growth,[21],1.01
same,normalized growth,[22],0.99
same,normalized growth,[23],1
same,normalized growth,[24],1.02
same,normalized growth,[25],0.974
same,normalized growth,[26],1.12
same,normalized growth,[27],1.09
same,normalized growth,[28],1.13
same,normalized growth,[29],0.984
same,normalized growth,[30],0.988
same,normalized growth,[31],0.973
same,normalized growth,[32],0.985
same,normalized growth,[33],1.01
same,normalized growth,[34],0.999
same,normalized growth,[35],0.982
same,normalized growth,[36],1.07
same,normalized growth,[37],0.996
same,normalized growth,[38],1.01
same,normalized growth,[39],1.01
same,normalized growth,[40],0.983
same,normalized growth,[41],1.07
same,normalized growth,[42],0.996
same,normalized growth,[43],1.02
same,normalized growth,[44],0.987
same,normalized growth,[45],1.02
same,normalized growth,[46],0.986
same,normalized growth,[47],1
same,normalized growth,[48],0.99
same,normalized growth,[49],0.994
same,normalized growth,[50],1.02
same,normalized growth,[51],0.988
same,normalized growth,[52],1.04
same,normalized growth,[53],0.98
same,normalized growth,[54],0.981
same,normalized growth,[55],0.968
same,normalized growth,[56],0.986
same,normalized growth,[57],1.03
same,normalized growth,[58],1.01
same,normalized growth,[59],1.08
same,normalized growth,[60],1.01
same,normalized growth,[61],0.994
same,normalized growth,[62],1.01
same,normalized growth,[63],0.994
same,normalized growth,[64],1
same,normalized growth,[65],0.981
same,normalized growth,[66],1.2 [resistant] (active)
same,normalized growth,[67],0.988
same,normalized growth,[68],1
same,normalized growth,[69],0.988
same,normalized growth,[70],0.99
same,normalized growth,[71],0.988
Cc1nn(Cc2cccc(C(=O)O/N=C(/N)c3ccc(Cl)cc3)c2)c(C)c1Br,normalized growth,[1],0.982
same,normalized growth,[2],0.978
same,normalized growth,[3],0.971
same,normalized growth,[4],0.977
same,normalized growth,[5],0.973
same,normalized growth,[6],0.974
same,normalized growth,[7],0.981
same,normalized growth,[8],0.987
same,normalized growth,[9],0.972
same,normalized growth,[10],0.979
same,normalized growth,[11],0.972
same,normalized growth,[12],0.98
same,normalized growth,[13],0.973
same,normalized growth,[14],0.978
same,normalized growth,[15],0.915
same,normalized growth,[16],0.929
same,normalized growth,[17],0.953
same,normalized growth,[18],0.965
same,normalized growth,[19],0.991
same,normalized growth,[20],0.982
same,normalized growth,[21],0.974
same,normalized growth,[22],0.962
same,normalized growth,[23],0.93
same,normalized growth,[24],1.03
same,normalized growth,[25],0.978
same,normalized growth,[26],1.01
same,normalized growth,[27],1.1
same,normalized growth,[28],1.07
same,normalized growth,[29],0.999
same,normalized growth,[30],0.984
same,normalized growth,[31],0.932
same,normalized growth,[32],1.01
same,normalized growth,[33],0.985
same,normalized growth,[34],0.977
same,normalized growth,[35],0.954
same,normalized growth,[36],1.08
same,normalized growth,[37],0.968
same,normalized growth,[38],0.958
same,normalized growth,[39],0.924
same,normalized growth,[40],0.98
same,normalized growth,[41],1.02
same,normalized growth,[42],0.915
same,normalized growth,[43],0.972
same,normalized growth,[44],0.93
same,normalized growth,[45],0.947
same,normalized growth,[46],0.983
same,normalized growth,[47],0.965
same,normalized growth,[48],0.973
same,normalized growth,[49],0.99
same,normalized growth,[50],0.972
same,normalized growth,[51],0.984
same,normalized growth,[52],0.997
same,normalized growth,[53],0.984
same,normalized growth,[54],0.979
same,normalized growth,[55],1
same,normalized growth,[56],0.977
same,normalized growth,[57],0.955
same,normalized growth,[58],0.955
same,normalized growth,[59],1.01
same,normalized growth,[60],0.927
same,normalized growth,[61],0.98
same,normalized growth,[62],0.929
same,normalized growth,[63],0.81
same,normalized growth,[64],0.942
same,normalized growth,[65],0.987
same,normalized growth,[66],1.03
same,normalized growth,[67],0.978
same,normalized growth,[68],0.99
same,normalized growth,[69],0.995
same,normalized growth,[70],0.998
same,normalized growth,[71],0.987
